Results filed as inconclusive are left out. The source made the active and inactive calls. How the source made its calls: active means hit-call score of the fitted dose curve at least 0.9, where 1 is the maximum; inconclusive means response in the unintended direction; inactive means score below 0.9.
Assays:
[1] = target: Estrogen receptor (Homo sapiens) (UniProt P03372); test: ATG_hERa_XSP1: Attagene TRANS-FACTORIAL Multi-Species (XSP1) HepG2 Assay for human Estrogen Receptor (ESR1) (AID 2283780)
In short: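 Reporter transcripts from multiplexed GAL4-UAS units driven by NR-Gal4 chimeras in transiently transfected HepG2 were measured by RT-PCR with capillary electrophoresis 24 h post-dose, with 3 nM 6-alpha-fluorotestosterone present; gain-of-signal relative to DMSO.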

[2] = test system: turtle Estrogen Receptor (ESR1), gene 101933533; test: ATG_trERa_XSP1: Attagene TRANS-FACTORIAL Multi-Species (XSP1) HepG2 Assay for turtle Estrogen Receptor (ESR1) (AID 2283781)
In short: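 Cell-based chimeric NR-Gal4 transactivation; HepG2; 24 h dosing; mRNA reporter detected by RT-PCR and capillary electrophoresis fluorescence.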

[3] = target: GAL4 Transcription Factor (Internal Marker), GAL4 (gene 855828) (UniProt P04386); test: ATG_GAL4_XSP1: Attagene TRANS-FACTORIAL Multi-Species (XSP1) HepG2 Assay for GAL4 Transcription Factor (Internal Marker) (AID 2283789)
Method: ATG_XSP1_multi-species_TRANS is a cell-based, multiplexed assay created by modifying the existing Attagene TRANS-FACTORIAL system to include a panel of nuclear receptors from some or all the following species: human (Homo sapiens), mouse (Mus musculus), frog (Xenopus laevis), zebrafish (Danio rerio), chicken (Gallus gallus), and turtle (Chrysemys picta). The ECOTOX-FACTORIAL format uses HepG2, a human liver cell line, with measurements taken at 24 hours after chemical dosing in a 24-well plate. Xsp1 included 3 nM 6-alpha-fluorotestosterone to partially stimulate the androgen receptor.ATG_GAL4_XSP1 is one of 29 assay components measured or calculated from the ATG_XSP1_multi-species_TRANS assay. It is designed to make measurements of mRNA induction, a form of inducible reporter, as detected with fluorescence intensity signals by Reverse transcription polymerase chain reaction (RT-PCR) and Capillary electrophoresis technology.This assay endpoint, ATG_GAL4_XSP1, was analyzed in the positive analysis fitting direction relative to DMSO as the negative control and baseline of activity. […] Furthermore, this assay endpoint can be referred to as a secondary readout, because this assay has produced multiple assay endpoints where this one serves a background control function. […]

[4] = ATG_M_06_XSP1: Attagene TRANS-FACTORIAL Multi-Species (XSP1) HepG2 Assay for M06 Transcription Factor (Internal Marker) (AID 2283790)
In short: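 This background-control readout tracks M06 reporter mRNA, measured by RT-PCR and capillary electrophoresis. HepG2 cells transiently carrying the GAL4-UAS reporter panel were dosed for 24 h with 3 nM 6-alpha-fluorotestosterone added for partial AR stimulation; increases were scored relative to DMSO.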

[5] = ATG_M_61_XSP1: Attagene TRANS-FACTORIAL Multi-Species (XSP1) HepG2 Assay for M61 Transcription Factor (Internal Marker) (AID 2283797)
In short: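 Background-control readout: reporter transcripts measured by RT-PCR and capillary electrophoresis 24 h after dosing transiently transfected HepG2 multi-reporter cells, with 3 nM 6-alpha-fluorotestosterone present. Fitted in the positive direction relative to DMSO.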

[6] = test system: zebrafish Peroxisome Proliferator-activated Receptor gamma (PPARg), gene 557037; test: ATG_zfPPARg_XSP1: Attagene TRANS-FACTORIAL Multi-Species (XSP1) HepG2 Assay for zebrafish Peroxisome Proliferator-activated Receptor gamma (PPARg) (AID 2283801)
In short: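 Trans-activation readout of chimeric zebrafish PPARg–GAL4 in transiently transfected human HepG2 cells, 24 h chemical exposure (medium includes 3 nM 6-alpha-fluorotestosterone). Reporter transcripts measured by RT-PCR and capillary electrophoresis, fitted as gain over DMSO.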

Measured: outcome

Chain of Estrogen receptor (Homo sapiens) (P03372 whole entry, looked up, the tested form may be a part): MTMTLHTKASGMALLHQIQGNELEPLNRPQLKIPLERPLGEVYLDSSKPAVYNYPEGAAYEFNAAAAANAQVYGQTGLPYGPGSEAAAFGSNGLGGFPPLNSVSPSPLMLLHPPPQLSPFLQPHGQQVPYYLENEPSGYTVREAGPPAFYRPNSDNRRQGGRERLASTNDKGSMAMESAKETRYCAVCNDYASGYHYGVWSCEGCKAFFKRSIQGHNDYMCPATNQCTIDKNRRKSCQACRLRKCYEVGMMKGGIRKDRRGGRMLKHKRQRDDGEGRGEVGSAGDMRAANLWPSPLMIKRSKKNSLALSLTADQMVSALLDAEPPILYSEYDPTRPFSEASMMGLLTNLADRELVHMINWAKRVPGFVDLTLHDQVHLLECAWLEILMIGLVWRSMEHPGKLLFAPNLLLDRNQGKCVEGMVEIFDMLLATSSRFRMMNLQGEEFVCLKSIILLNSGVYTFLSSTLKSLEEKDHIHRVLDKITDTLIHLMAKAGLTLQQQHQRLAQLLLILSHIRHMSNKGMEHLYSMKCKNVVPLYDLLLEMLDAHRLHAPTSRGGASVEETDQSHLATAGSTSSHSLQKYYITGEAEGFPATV
Chain of GAL4 Transcription Factor (Internal Marker), GAL4 (gene 855828) (P04386 whole entry, looked up, the tested form may be a part): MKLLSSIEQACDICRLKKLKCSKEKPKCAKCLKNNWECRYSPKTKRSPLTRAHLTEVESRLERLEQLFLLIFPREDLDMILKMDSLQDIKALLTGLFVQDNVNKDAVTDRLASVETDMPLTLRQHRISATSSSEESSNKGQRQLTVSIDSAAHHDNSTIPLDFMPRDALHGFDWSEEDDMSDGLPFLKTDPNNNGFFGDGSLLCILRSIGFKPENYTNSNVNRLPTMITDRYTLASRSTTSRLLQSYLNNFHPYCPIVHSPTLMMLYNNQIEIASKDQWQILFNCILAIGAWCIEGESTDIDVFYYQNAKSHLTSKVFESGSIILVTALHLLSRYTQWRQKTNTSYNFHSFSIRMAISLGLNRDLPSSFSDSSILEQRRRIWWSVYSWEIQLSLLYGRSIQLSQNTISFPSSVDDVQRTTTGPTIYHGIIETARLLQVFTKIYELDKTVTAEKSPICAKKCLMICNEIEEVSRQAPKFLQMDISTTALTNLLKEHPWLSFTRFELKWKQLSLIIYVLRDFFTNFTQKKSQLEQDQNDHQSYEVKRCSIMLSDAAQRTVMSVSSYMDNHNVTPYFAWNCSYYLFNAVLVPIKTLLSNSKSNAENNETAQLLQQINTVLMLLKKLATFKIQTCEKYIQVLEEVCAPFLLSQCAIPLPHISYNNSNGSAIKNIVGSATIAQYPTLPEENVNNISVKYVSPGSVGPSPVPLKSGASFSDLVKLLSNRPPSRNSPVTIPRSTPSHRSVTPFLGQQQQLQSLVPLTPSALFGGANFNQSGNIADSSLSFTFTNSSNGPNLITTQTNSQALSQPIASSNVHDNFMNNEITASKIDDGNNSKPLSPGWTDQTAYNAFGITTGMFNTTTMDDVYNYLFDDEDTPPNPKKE

CC(C)(C)NC(=O)[C@H]1CC[C@H]2[C@@H]3CC[C@H]4NC(=O)C=C[C@]4(C)[C@H]3CC[C@]12C
inactive: [1] | [2] | [3] | [4] | [5] | [6]

Source: PubChem BioAssay (EPA / NIEHS)
